Only some compounds are listed: those with a hit (about 4% of all), similar ones and a draw of the others.
Mtb betalactam: beta-lactam sensitization of Mtb H37Rv; M. tuberculosis H37Rv growth with meropenem, percent inhibition; inhibition, % at 25 µM; actives 0.27% (n = 330,000); call rule not given here;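 also: growth measured after seven days incubation then overnight dye step; 0% = bacteria only wells and 100% = bacteria with antibiotic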
Mtb FBA inh: Mtb fructose-bisphosphate aldolase inhibition. AID 588726. P9WQA3. actives 2.3% (n = 360,000). purified M. tuberculosis FBA, fluorescence read-out. inhibition, % at 1 µM; in the data active = inhibition above about 27%;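 also: 0% = vehicle and 100% = reference inhibitor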
Target sequence (P9WQA3 whole entry, looked up): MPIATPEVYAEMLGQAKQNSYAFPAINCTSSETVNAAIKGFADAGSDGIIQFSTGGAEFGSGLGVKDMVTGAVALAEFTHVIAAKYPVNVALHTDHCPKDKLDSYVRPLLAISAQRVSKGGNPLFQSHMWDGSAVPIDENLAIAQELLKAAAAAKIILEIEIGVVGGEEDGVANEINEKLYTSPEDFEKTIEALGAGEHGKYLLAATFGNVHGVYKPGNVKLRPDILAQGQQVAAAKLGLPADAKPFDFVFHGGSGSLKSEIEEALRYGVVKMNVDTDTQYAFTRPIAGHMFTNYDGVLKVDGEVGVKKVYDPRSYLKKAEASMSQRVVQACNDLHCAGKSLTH
GDH-TPI inh: inhibits GDH-TPI coupling enzymes, artifact for Mtb FBA screen. actives 1.2% (n = 360,000). inhibition, % at 4.8 µM. AID 588335. GDH-TPI coupled enzyme counterscreen, NADH absorbance;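 also: 0% = DMSO wells and 100% = wells lacking the enzyme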
MazEF act: activators of E. coli MazEF toxin-antitoxin RNase. activation, % at 20 µM. AID 504720. FAM/BHQ RNA-DNA oligo cleavage fluorescence, 5 h. actives 0.32% (n = 350,000); in the data active = activation above about 50%
Target sequence (P0AE70 whole entry, looked up): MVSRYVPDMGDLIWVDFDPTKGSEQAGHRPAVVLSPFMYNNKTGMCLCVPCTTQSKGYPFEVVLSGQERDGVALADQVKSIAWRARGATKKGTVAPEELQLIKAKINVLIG
CCHF vOTU inh-1: CCHFV vOTU protease inhibition; actives 0.55% (n = 370,000); inhibition, % at 11.5 µM; Pep-AMC fluorescence; also: 0% = vehicle wells with enzyme and 100% = no enzyme wells
CCHF vOTU inh-2: confirmation of CCHF virus vOTU protease inhibitors. shares compounds with CCHF vOTU inh-1. Recombinant CCHFV vOTU, Pep-AMC fluorescence. inhibition, % at 11.5 µM. actives 17% (n = 1,900)
* = called active by the depositor; . = not tested or not shown. Rule as the data show it, unless noted: active = inhibition above about 30%; inactive = the rest.

SMILES | Mtb betalactam | Mtb FBA inh | GDH-TPI inh | MazEF act | CCHF vOTU inh-1 | CCHF vOTU inh-2
COC1=C(Nc2ccc(C)cc2)C(=O)c2ccccc2C1=O | 7 | -3 | 2 | 11 | 55* | -9
O=C(Cc1ccccc1Cl)NCCN1C(=O)C2C3C=CC(C3)C2C1=O (stereo not given) | . | . | . | . | 10 | .
CCOC(=O)Nc1sc(NS(=O)(=O)c2ccc(C)cc2)nc1C | 9 | 2 | 8 | -2 | 30* | -10
Cc1ccc(S(=O)(=O)N2[C@@H](c3ccc(F)cc3)C(C(=O)O)=CC[C@H]2c2cccc(Cl)c2)cc1 | -14 | -2 | -3 | 2 | 3 | .
O=c1[nH]c(=S)[nH]c2c1C(c1ccc(Br)cc1)c1c([nH]c(=S)[nH]c1=O)O2 | -5 | 3 | 10 | -17 | 43* | 41*
C#CCN1CC(N(C)CCOC(=O)CCCc2ccccc2)CS1(=O)=O (stereo not given) | . | . | . | . | -1 | .
CC(C)(C)C(=O)[C@@H]1[C@@H]2C(=O)N(C3CCCCC3)C(=O)[C@@H]2[C@H]2c3ccccc3C=CN12 | 3 | -1 | 10 | -2 | 33* | 13
COC(=O)C/C=C/[C@@H](C)[C@H](NC(=O)OCC(Cl)(Cl)Cl)c1ccc(-c2ccccc2)cc1 | . | . | . | . | 5 | .
COc1ccccc1CNC(=O)C1CCCN(S(=O)(=O)c2cnc[nH]2)C1 (stereo not given) | 5 | -1 | 8 | 8 | 2 | .
Cc1nc2c(=O)n(C)c(=O)nc-2n(C)n1 | 100 | -12 | 1 | -27 | 102* | 99*
O=C(c1ccc2c(c1)OCO2)[C@@H]1[C@@H]2C(=O)N(C3CCCCC3)C(=O)[C@@H]2C2c3ccccc3C=CN21 (stereo not given in full) | . | -1 | 7 | -47 | 7 | .
Cc1cc(N2CCOCC2)n2cc(-c3ccccc3)nc2n1 | -1 | 8 | 2 | 3 | -23 | .
O=C1Cc2ccccc2C(=O)N1Cc1cccc(Cl)c1 | 1 | 0 | -9 | 3 | 64* | 54*
Cc1cccc(C)c1-n1cccc1/C=C1/C(=N)N2C(=NC1=O)SN=C2S(C)(=O)=O | 5 | -4 | 32* | -12 | 35* | 23
COc1ccc(C2Nc3ccccc3C(=O)N2NS(C)(=O)=O)cc1OC (stereo not given) | -2 | 25 | 5 | 1 | -52 | .
CCCCCCN1C[C@H](n2cc(COC(=O)c3ccccc3)nn2)[C@@H](O)C[C@@H]1c1ccc(Cl)cc1 | . | -3 | -5 | -8 | 32* | 11
COC(=O)C1CCC(CNC(=O)C(Cc2ccc3c(c2)OCO3)NC(C)=O)CC1 (stereo not given) | . | . | . | . | -2 | .
Cn1c(=O)c2cc(NC(=S)NCc3ccccc3F)ccc2n1Cc1ccc(F)cc1 | . | 12 | 9 | . | -66 | .
COc1cc(N)c2ncccc2c1Br | . | 0 | 12 | 12 | 105* | 25
C/C=C/COC(=O)c1[nH]c2c(c1C)C(=O)CC(c1ccco1)C2 (stereo not given) | -3 | 0 | 7 | -19 | 30* | -17
CCC(=O)OC1CCC2C3CCC4CC(=O)C=CC4(C)C3CCC12C (stereo not given) | . | -2 | 0 | -11 | 30* | 10
COc1cc(NCc2ccccc2O)c2ncccc2c1 | . | 0 | -1 | 0 | 9 | .
O=Cc1ccc(N2CCCC2)c(F)c1 | 46 | 1 | 19 | 0 | 13 | .
CC1=NN(c2ccc(N)cc2)C(=O)C1 | 0 | 1 | 11 | -7 | 57* | -9
COCC(=O)N[C@@H]1C[C@@H]2O[C@H](CO)CC[C@@H]2O[C@@H]1CCc1ccc(-c2ccccc2)cc1 | . | . | . | . | 1 | .
SMILES | Mtb betalactam | Mtb FBA inh | GDH-TPI inh | MazEF act | CCHF vOTU inh-1 | CCHF vOTU inh-2
CC(=O)/C(N=Nc1nc2c([nH]1)c(=O)n(C)c(=O)n2C)=C(\C)O | -5 | -1 | 3 | 23 | 0 | .
O=C(COC(=O)c1ccc([N+](=O)[O-])s1)Nc1ccc(F)cc1 | 68 | -1 | 10 | 1 | 82* | 72*
COC(=O)C1CN(Cc2ccc(OC)cc2)CCS(=O)(=O)N1Cc1cn(Cc2ccc(C)cc2)nn1 (stereo not given) | . | . | . | . | -1 | .
COC(=O)[C@]12C[C@H](CC(=O)NCC3CCCCC3)C(=O)N(Cc3cccc4ccccc34)C1=C[C@H](C1CCCC1)O[C@@H]2C | . | . | . | . | 29 | .
C#CCNC(=O)C[C@@H]1C(=O)N2CCCC3=C2[C@@]1(C(=O)OC)CCCC3 | . | . | . | . | 1 | .
COC(=O)C1=C(C)N(Cc2ccccc2)C(=NCc2cccc(C(F)(F)F)c2)N[C@H]1c1cccc(F)c1 | 0 | 5 | 10 | -31 | 31* | 10
CCCCCCCCN1C(=O)[C@@H](CC(=O)NCCC(C)C)C[C@@]2(C(=O)OC)C1=C[C@H](COCc1ccccc1)O[C@@H]2C | . | . | . | . | 30* | 10
CN(C(=O)c1cccc(NC(=O)Cc2ccc(NC(=O)C3CCN(C(=O)CCc4ccccc4)CC3)cc2)c1)C1CCCC1 | . | . | . | . | -1 | .
COc1ccc(NC(=O)C(C)N2C(=O)C3CC=C(Cl)CC3C2=O)cc1 (stereo not given) | -1 | 1 | 0 | 1 | 13 | .
Cc1ccccc1CS(=O)(=O)Cc1ccc(C(=O)Nc2cccc(Cl)c2F)o1 | . | . | . | . | 1 | .
O=C1C=CC(=O)N1c1ccc(Nc2ccccc2)cc1 | . | -3 | 14 | -2 | 41* | -16
COc1ccc(F)cc1-c1cc(C(C)=O)c2n(c1=O)CCC2 | . | . | . | . | -4 | .
C=CCCC[C@H]1OC(=O)[C@H](C)NC(=O)[C@H](C(C)C)NC(=O)[C@@H]2CCCN2C(=O)[C@H](Cc2ccccc2)OC(=O)[C@@H](C(C)C)N(C)C(=O)[C@H](C(C)C)NC(=O)C1(C)C | . | . | . | . | 30* | 6
Cc1ccc(C(=O)OCC(=O)Nc2ccc(Cl)cn2)s1 | 14 | -3 | 8 | 3 | 0 | .
Oc1ccccc1CNc1cccc2cccnc12 | -1 | 1 | 9 | 4 | 52* | 91*
CC(=O)Nc1ccc(S(=O)(=O)NC2=C(N3CCN(C)CC3)C(=O)c3ccccc3C2=O)cc1 | -2 | 2 | 10 | -2 | 53* | 30*
COC(=O)c1cc2c(c3c4cc(OC)ccc4n(S(=O)(=O)c4ccc(F)cc4)c13)C(=O)N(C)C2 | . | . | . | . | 10 | .
O=c1[nH]n2c(=O)c3c([nH]c2c1N=Nc1cccc(Cl)c1)CCC3 | 58 | -21 | 9 | -12 | 23 | .
CCCn1nc(NS(=O)(=O)c2cccc3nonc23)c2cc3cccc(C)c3nc21 | -4 | -1 | 10 | 4 | 42* | 15
S=c1[nH]nc(-c2n[nH]c3c2CCC3)n1N=Cc1c[nH]c2ccccc12 | . | . | . | . | 5 | .
CN(C(=O)CSc1nccc(=O)[nH]1)C1CCCCC1 | -2 | 6 | 0 | -23 | 38* | -14
CCCC1S/C(=N/N=C/c2ccco2)NC1=O (stereo not given) | 7 | -1 | 28 | 2 | -5 | .
CCCCCCN1C[C@H](O)[C@@H](n2cc(-c3ccc(F)cc3)nn2)C[C@@H]1c1ccccc1 | . | -2 | 2 | -5 | 33* | -9
COCCN1C=C(C(=O)OC)C(c2ccc3c(c2)OCO3)C(C(=O)OC)=C1 | 1 | 14 | 12 | 0 | -19 | .
CC(C)OC(=O)CSc1nc2cccnc2n1-c1ccc(F)cc1 | 2 | -2 | -7 | 2 | 31* | -9

Compound activity deposited in PubChem by several laboratories.
